Results on 40 compounds are retold here after PubChem BioAssay (NCI).

Where “and” joins values, the source holds several entries; their conditions need not be identical. Equal values may be shown once. This is part of a sample that, as a whole, favours compounds with a hit. Of some 83,000 tested, about 20% had one in any assay.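 In brief: 96-well plates, 48 h treatment, single concentration, percent growth endpoint.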 Calls of active or inactive are those of the source. The calls were made as follows: active = growth percent below 10; inactive = the rest.

The subject of the experiment is MDA-MB-468 breast. As to the kind of experiment: NCI-60 one-dose screen, 48 h (100 = growth as untreated, 0 = no growth, -100 = all killed). Conditions: 10 µM unless noted.
Take `O=C(CNc1ccc2c(c1)C(=O)c1ccccc1C2=O)Nc1ccc2c(c1)C(=O)c1ccccc1C2=O`: the growth was -87.4% (active).
Then `CC(=O)N1c2ccccc2NC2=C(C(=O)NC2(C)C)C1c1ccco1` (stereo not given), with 65.9% (inactive); and `COc1ccc(CCNc2nc(SC)nc(-c3cccc([N+](=O)[O-])c3)c2C#N)cc1OC`, with 84.8% (inactive); and `CN1C(=O)N(C)C2C1NN=c1s/c(=C\c3ccc(F)cc3)c(=O)n12` (stereo not given), with -11.4% (active).
Then `CCN1CCN(C(=O)[C@]23CCC(C)(C)C[C@@H]2C2=CC[C@@H]4[C@@]5(C)C/C(=C/c6cccnc6)C(=O)C(C)(C)[C@@H]5CC[C@@]4(C)[C@]2(C)CC3)CC1`, with -6.42% (active).
With `Cn1cc(-c2ccc(-c3cn(C)c4ncccc34)[nH]2)c2cccnc21`, the growth was -23.7% (active).
With `CCCCCCCCCCCCCCCc1cc(O)ccc1N`, the growth was 70.1% (inactive) and 6.15% (active).
Then `C=C1C(=O)O[C@H]2[C@H]1CC/C(COC(=O)C(=O)c1c[nH]c3ccc(OC)cc13)=C\CC[C@@]1(C)O[C@@H]21`, with -67.5% (active); and `Nc1ccc(C2=NN(C(=O)c3cc(-c4ccc(Cl)cc4)nc4ccccc34)C(c3ccccc3)C2)cc1` (stereo not given), with 7.91% (active); and `COc1ccc2c(c1)C(=O)/C(=C/c1ccc([N+](=O)[O-])s1)O2`, with -22.9% (active).
Then `CC(C)COCC(CN(Cc1ccccc1)c1ccccc1)N1CCCC1` (stereo not given), with 32.7% (inactive).
Then `COc1ccc(/C=C/C(=O)C(=O)/C=C/c2ccc(OC)c(OC)c2)cc1OC`, with 20.1% (inactive); and `Ic1ccc(Nc2nc3nonc3nc2Nc2ccc(I)cc2)cc1`, with -4.36% (active); and `CCCCN(CCCC)CCCO`, with 106% (inactive).
Regarding `O=c1[nH]c(Cc2nc3ccccc3s2)nc2cc(Br)ccc12`, the growth was 92.4% (inactive).
Then `Cc1cc2c(C(C)C)c(O)c(O)c(C=NCc3ccoc3)c2c(O)c1-c1c(C)cc2c(C(C)C)c(O)c(O)c(C=NCc3ccco3)c2c1O`, with 61% (inactive); and `O=S(=O)(NCCCNc1nccc(-c2c(-c3ccc(F)c(O)c3)nc3occn23)n1)c1ccc(Cl)cc1`, with 62.2% (inactive).
`C/C(=C\CCc1ccoc1)CC/C=C(\C)CCCNc1ccc(F)cc1`: the growth is 89.8% (inactive).
Then `O=C(CN1N=C(c2ccc(F)cc2)CCC1=O)Nc1nccs1`, with 94.6% (inactive); and `COC(=O)/C(CCC=C(C)C)=C1\[C@@H](OC(C)=O)C[C@@]2(C)[C@H]1C[C@@H](O)[C@H]1[C@@]3(C)CC[C@H](NCCO)[C@@H](C)[C@@H]3CC[C@@]12C`, with 104% (inactive); and `O=C(/C(=C/c1ccc([N+](=O)[O-])cc1)SCc1ccc(F)cc1)c1ccc(F)cc1`, with 83.7% (inactive).
Turning to `CC(C)(C)c1nc(-c2ccc(O)c(O)c2)cs1`, the growth was 53.5% (inactive).
Then `CC/C=C\C/C=C\C[C@H](O)C/C=C1/C(=O)C=C[C@H]1C/C=C\CCC(=O)OC`, with 28.3% [8.25 µM] (inactive); and `COc1cc2nc(-c3ccc(C(F)(F)F)cc3)cc(OCCCN3CCCCC3)c2cc1OC`, with 52.5% (inactive).
Then `Cc1nc([N+](=O)[O-])c(Sc2nncc(-c3ccccc3)n2)n1C`, with 29.5% (inactive); and `Clc1ccc(-c2csc(N/N=C/c3nc4ccccc4n3C3CC3)n2)cc1`, with 90.1% (inactive).
Then `O=C(CBr)OCc1ccc([N+](=O)[O-])o1`, with 109% (inactive); and `Fc1ccc(-c2nc(Nc3ccc(-c4nc5ccccc5[nH]4)cc3)nc(N3CCOCC3)n2)cc1`, with -84% (active).
Consider `Cc1cscc(C)c1=S`, for which the growth is 72.3% (inactive).
Then `CCNc1nc(C(F)(F)F)nc2c1sc(=S)n2-c1ccccc1`, with 81.6% (inactive); and `O=C(CN1C(=O)CSC1=O)Nc1ccc(C(=O)/C=C/c2cc3ccccc3nc2Cl)cc1`, with 48.7% (inactive); and `CC(C)=CC(=O)OC(=O)C=C(C)C`, with 92.9% (inactive).
Then `O=C(Nc1cccc(-n2cc(-c3ccncc3)c(-c3ccc(Cl)c(O)c3)n2)c1)Nc1ccc(Cl)c(C(F)(F)F)c1`, with -49.5% (active); and `COc1cc2c(cc1NC(=O)C(F)(F)F)-c1ccc(NC(=O)C(F)(F)F)cc1C2`, with 58% (inactive).
Then `S=CN1CCCCC1`, with 93% (inactive); and `COc1cc(C(=O)c2ccc3c(c2)OCO3)cc(OC)c1OC`, with 9.88% (active) and -4.92% (active); and `Cc1ccc(N2C3c4ccccc4N(S(=O)(=O)c4ccc(C)cc4)C2c2ccccc2N3S(=O)(=O)c2ccc(C)cc2)cc1`, with 120% (inactive).
As for `Cn1cc(-c2nnc(N)nc2-c2cn(C)c3ccc(F)cc23)c2cc(F)ccc21`, the growth is 99.8% (inactive).
Turning to `CN(C)C(=O)c1cc2cnc(Nc3ccc(-c4csc5c(=S)cc(N6CCOCC6)oc45)cc3)nc2n1C1CCCC1`, the growth is 1.46% (active).
Then `O=C(/C=C1\C(=O)N(Cc2ccc([N+](=O)[O-])cc2)c2ccccc21)c1ccc(OCCN2CCCCC2)cc1`, with -63.1% (active).
